Experimental findings from PubChem BioAssay AID686971 (National Center for Advancing Translational Sciences (NCATS), 2013) are described below.

Out of some 360,000 compounds screened, about 7,500 (2.1%) were called active. Where a call stands in place of a potency, no number is given. Inconclusive results (about 8%) are left out. This is one part of a sample in which actives are shown more often than they occur. The call rests on the fitted dose curve; in most records, active means well fitted cell-killing curve with a large enough effect; inconclusive means small, poorly fitted or top-dose-only effect, or effect the other way, or another doubt; inactive means no such curve, though single readings can be large or run the other way.
Potency means the concentration at half of the fitted maximal effect.

The assay can be described thus: qHTS for induction of synthetic lethality in tumor cells producing 2HG: qHTS for the HT-1080-IDH1KD cell line. Particulars: HT-1080 IDH1 knockdown viability, ATP luminescence, 48 h; series mostly up to 46.1 µM. In outline: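 Assay cells: HT-1080 with IDH1 knockdown, 750 per well, RPMI/5% FBS. Exposure: 48 h at 37 °C following 2 h pre-incubation. Read: CellTiter-Glo luminescence; fitted concentration-response, curve class assigned.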
On to `C=CCOc1ccccc1/C=N/NC(=O)Cc1ccccc1`, for which the Potency entry is “inactive”.
The result for `CSc1ncc(Cl)c(C(=O)Nc2cc(C)ccc2C)n1` reads “inactive”; that for `Cc1cc(C)nc(SCC(=O)N(C)C)n1`, “inactive”.
The result for `CS(=O)(=O)N(CC(O)Cn1c2ccccc2c2ccccc21)c1cccc2ccccc12` (centres undefined) reads 20.6 µM (active); that for `O=C(NNC(=O)c1ccc(Cl)cc1Cl)c1cccs1`, “inactive”.
The result for `O=C1NC[C@H](CCCCN2CCN(CCc3ccccc3)C(=O)C2=O)N(CC2CCCCC2)C1=O` reads “inactive”; that for `O=C1c2ccccc2-c2ccccc2NC1O` (centres undefined), “inactive”; that for `CC(C)(C)CC(C)(C)NCC(O)COCCOc1ccc(Br)cc1` (centres undefined), 20.6 µM (active).
As for `CC(Nc1nc(C(F)(F)F)nc2ccccc12)c1cccs1` (centres undefined), the Potency is 16.4 µM (active).
The result for `O=C(N/N=C\c1cccnc1)c1cc(-c2ccccc2)nc2c(Cl)cccc12` reads 9.2 µM (active); that for `Cc1ccc(S(=O)(=O)N2CC[C@H]3[C@@H](C2)C(=O)C[C@@H](c2ccccc2)N3S(=O)(=O)c2ccc(C)cc2)cc1`, “inactive”.
The result for `COc1cc2nnn(-c3ccncc3)c2cc1OC` reads “inactive”.
The result for `COCCNc1nc(Nc2ccccc2Cl)c2sc(-c3ccccc3)cc2n1` reads “inactive”; that for `C[C@@H]1CC2=C(C(=O)OC(C)(C)O2)[C@@H](C2CC2)O1`, “inactive”.
Consider `CN(C)c1ccc(Nc2c3c4c(cccc4n(C)c2=O)C(=O)c2ccccc2-3)cc1`, for which the Potency is 4.61 µM (active).
The result for `O=C(OCc1cn([C@@H]2C[C@H](c3ccc(Cl)cc3)N(Cc3cccs3)C[C@H]2O)nn1)c1ccccc1` reads “inactive”.
The result for `CCc1nc2c(OCCc3cccc(OC)c3)cccn2c1N(C)C(=O)c1ccc(C)cc1` reads “inactive”; that for `CN1CN(C)c2ccc([N+](=O)[O-])c3cccc1c23`, “inactive”.
The result for `COc1ccc(C)c(Cn2c(-c3nonc3N)nc3ccccc32)c1` reads 5.17 µM (active); that for `OC[C@@H]1CN(C2CCCC2)C[C@H](n2cnc3c(NC4CCC4)ncnc32)O1`, “inactive”.
With `OC[C@H]1O[C@@H](c2nc(-c3nc(-c4ccc(F)cc4)no3)cs2)[C@H](O)[C@@H](O)[C@H]1O`, the Potency result was “inactive”.
On to `C#Cc1cc(N2CCN(C(=O)c3ccoc3)CC2)n2nc(-c3cccc(Cl)c3)cc2n1`, for which the Potency was 9.2 µM (active).
The result for `Cc1onc(NC(=O)c2ccc([N+](=O)[O-])o2)c1Br` reads “inactive”; that for `COc1cc(NC(=O)c2cncc(-c3ccc(C#N)cc3)c2)cc(C(=O)Nc2cccc(C(F)(F)F)c2)c1`, “inactive”; that for `CC1C(=O)Nc2ccccc2N1C(=O)c1c(F)cccc1F` (centres undefined), “inactive”.
The result for `COc1cccc(/C=N/Nc2cc(C)nc(-c3ccccc3O)n2)c1O` reads 6.51 µM (active); that for `COc1ccc(/C=C(\NC(=O)c2ccc(OC)c(OC)c2)C(=O)NCCc2c[nH]c3ccccc23)cc1`, “inactive”; that for `COc1ccc(CNC(=O)CCN2C(=O)c3ccccc3C2=O)cc1`, “inactive”.
The result for `CN(C)CCNC(=O)/C(=C/c1cccc([N+](=O)[O-])c1)NC(=O)c1ccccc1` reads “inactive”.
`COc1ccc(-c2[nH][nH]c(=O)c2NC(=O)c2ccc([N+](=O)[O-])cc2)cc1`: the Potency entry was “inactive”.
The result for `COc1cc(C=NNC(=O)c2cccnc2)ccc1OC(=O)c1ccccc1F` reads “inactive”.
Turning to `CCC(C)CN1C(=O)CN(S(C)(=O)=O)CC1(C)C(=O)Nc1ccc2c(c1)OCCO2` (centres undefined), the Potency entry was “inactive”.
Take `Cc1ccc([C@@H]2CC(=O)[C@@H]3CN(S(=O)(=O)c4ccc(C)cc4)[C@H](c4ccccc4F)C[C@@H]3N2S(=O)(=O)c2ccc(Cl)cc2)cc1`: the Potency result is “inactive”.
The result for `Cc1ccc(C)c(NC(=S)NNC(=O)c2csc(C)c2)c1` reads “inactive”.
The result for `O=C(O)c1ccc(NC(=O)c2cn(-c3ccccc3)nc2-c2ccc(Cl)cc2)cc1` reads 20.6 µM (active); that for `CCc1nc2c(OCC(=O)C(C)(C)C)cccn2c1N(C)C(=O)c1ccccc1F`, “inactive”; that for `CS(=O)(=O)Nc1cccc(-c2cn3ccccc3n2)c1`, “inactive”.
The result for `O=C1OCCC1=COCCCCOC=C1CCOC1=O` reads “inactive”.
With `Cc1nc(N2CCN(c3ccccn3)CC2)c2c(C)c(C(=O)Nc3ccc(F)c(Cl)c3)sc2n1`, the Potency result is “inactive”.
The result for `COc1ccc2nc(/N=C(\N)NC(=O)Nc3ccccc3)nc(C)c2c1` reads “inactive”.
The result for `CN(CCO)C(=O)c1nc[nH]c1C(=O)N(C)Cc1ccccc1` reads “inactive”.
The result for `Nc1nonc1-n1nnc(C(=O)N/N=C/c2ccccc2O)c1CN1CCCC1` reads 14.6 µM (active).
Turning to `CCCCCC(=O)N1C[C@H](O)[C@@H](n2cc(COC(=O)c3ccccc3)nn2)C[C@@H]1c1ccc(C)cc1`, the Potency entry was “inactive”.
The result for `Cc1ccc2nc(-c3ccccn3)cc(C(=O)Nc3ccc4c(c3)OCO4)c2c1` reads “inactive”.
The result for `Cc1ccccc1NC(=O)CSc1nc2ccc(Nc3nc(N4CCOCC4)nc(N4CCOCC4)n3)cc2s1` reads “inactive”; that for `CNc1cnc(-c2cc(OC)c(OC)c(OC)c2)cn1`, “inactive”; that for `C[C@@H]1CN([C@H](C)CO)C(=O)c2cc(-c3ccc(F)cc3)cnc2O[C@H]1CN(C)C(=O)c1ccc(F)cc1`, “inactive”.
The result for `CCCCNC(=O)C1CCCNC1=O` (centres undefined) reads “inactive”; that for `COc1ccc(C(CNC(=O)CSc2ccccc2)N2CCOCC2)cc1` (centres undefined), “inactive”.
As for `O=C(NCc1nnnn1-c1ccc(Cl)cc1)c1ccc2c(c1)OCO2`, the Potency entry is “inactive”.
The result for `CSCCC(C(=O)NC(C)(C)C)n1c(-c2ccccc2)nc2ccccc21` (centres undefined) reads “inactive”; that for `COc1ccc2sc(N(CCCN(C)C)C(=O)c3ccc(S(=O)(=O)N(C)C4CCCCC4)cc3)nc2c1`, “inactive”; that for `C/C(=N/NC(=O)CCc1ccccc1)c1ccco1`, “inactive”.
The result for `Cc1cc(C(=O)CCC(=O)NNC(=O)c2ccccc2O)c(C)s1` reads “inactive”; that for `COC(=O)Cc1ccc(OCC(=O)Nc2ccc(OC(F)(F)F)cc2)cc1`, “inactive”; that for `COc1ccccc1-n1nnnc1S(=O)(=O)Cc1ccc(Cl)cc1`, 16.4 µM (active).
The result for `COc1cccc(CNC(=O)Cc2csc(Nc3nc(=S)[nH]c4ccccc34)n2)c1` reads “inactive”; that for `CS(=O)(=O)c1cccc(-c2ccc3nncn3c2)c1`, “inactive”; that for `CCN1C(=O)[C@H]2[C@@H](c3ccc(C(F)(F)F)cc3)N[C@]3(CCCN(Cc4ccc(Br)cc4)C3=O)[C@H]2C1=O`, “inactive”.
